# Assay results published in PubChem BioAssay (Tox21).
# Values joined by “and” are separate entries in the source; they are usually repeats but may differ in a detail not shown here. Equal entries are not always repeated. Results filed as inconclusive are left out. More than one record can exist for a structure, and the calls need not agree. Active and inactive are the calls of the source. Calls come from the whole dose curve; as a rule, active = well fitted cell-killing curve with a large enough effect in the repeat runs; inconclusive = weak or mixed curves; inactive = no such curve, though single readings can be large or run the other way.
# Assay: qHTS assay for identifying genotoxic compounds that show differential cytotoxicity against isogenic chicken DT40 cell lines with known DNA damage response pathways - Rad54/Ku70 mutant cell line (AID 743015); note: nearly all actives have a fitted effect of over 60% in size
# Settings: DT40 Rad54/Ku70 mutant viability, CellTiter-Glo, 40 h; series mostly up to 66.8 µM; activity change, negative = cytotoxicity: at the top concentration
# Description: National Center for Advancing Translational Sciences [NCATS]
# NIH Chemical Genomics Center [NCGC]
# U.S. Environmental Protection Agency [EPA]
# National Institutes of Environmental Health Sciences [NIEHS]
# National Toxicology Program [NTP]
# U.S. Food and Drug Administration [FDA]
# DNA repair pathways play a critical role in cellular homeostasis by repairing DNA damage induced by endogenous processes and xenobiotics. Isogenic chicken DT40 cell lines deficient in different DNA repair pathways can be used to identify genotoxic compounds and aid in characterizing the nature of the DNA damage induced. Two DNA repair-deficient cell lines with disrupted genes, Rad54/Ku70 or Rev3, were used to screen the Tox21 10K compound library. Possible genotoxicity was based on the presence of a significant increase in cytotoxicity in one or more of the DNA repair-deficient cell lines compared to that observed in the parental DNA repair-proficient cell line. CellTiter Glo viability assay (Promega, Madison, WI) was used to measure cell viability in these cells after compound treatment. This assay includes the data from the Rad54/Ku70 mutant cell line.
# Tox21 Assay Protocol Summary:
# 300 DT40 mutant cells in 5 uL/well were dispensed into white, solid-bottom 1536-well plates using a Multidrop Combi (ThermoFisher Scientific, Waltham, MA) dispenser. After the assay plates were incubated at 37 C/5% CO2 for approximately 0.5 hour, 23 nL of compounds dissolved in DMSO, positive controls or DMSO only was transferred into the assay plate by a pintool work station (Kalypsys, San Diego, CA). The assay plates were incubated at 37 C/5% CO2 for 40 hours. After 5 uL per well of CellTiter-Glo reagent was added into each well of the assay plates, the plates were incubated for 30 min at room temperature and the luminescence intensity of the plates was measured using a ViewLux (PerkinElmer, Shelton, CT) plate reader.
# % is set by controls: 0 for no effect and ±100 for the full control effect; potency is the fitted concentration of half-maximal effect.
SMILES,"activity change, negative = cytotoxicity",Potency
c1ccc2cc3c(ccc4ccccc43)cc2c1,10.9% [at 95.1 µM] (inactive),
O=C(O)c1cc(Cl)cc(Cl)c1,1.4% (inactive),
COc1cc(C(=S)N2CCOCC2)ccc1O,1.02% (inactive),
CC1COc2c(N3CCN(C)CC3)c(F)cc3c(=O)c(C(=O)O)cn1c23 (stereo not given),2.42% (inactive),
CCCN[C@H]1CCc2nc(N)sc2C1,,inactive
C=C(C)C(=O)O,,inactive
NC(=Nc1ccccc1)Nc1ccccc1,,inactive and 61.1 µM (active)
CCN1CCCC1CNC(=O)c1cc(S(=O)(=O)CC)c(N)cc1OC (stereo not given),1.94% (inactive),
CCC(=O)/C=C/C1C(C)=CCCC1(C)C (stereo not given),,inactive and 61.1 µM (active)
CC1=CC(=O)c2ccccc2C1=O,,26.6 µM (active) and 15.4 µM (active)
c1ccc2c(c1)CCCC2C1=NCCN1 (stereo not given),0.291% (inactive),
BrC1CCC(Br)C(Br)CCC(Br)C(Br)CCC1Br (stereo not given),,inactive and 25.9 µM (active)
Oc1ccc(Cl)cc1Cc1cc(Cl)ccc1O,,16.8 µM (active) and 31.2 µM (active) and 12.2 µM (active)
O=C(O)CP(=O)(O)O,-0.307% (inactive),
CCC(CO)(CO)COCC(CC)(CO)CO,0.123% (inactive),
CCOc1ccccc1C(N)=O,,inactive
CN1C(=O)c2ccc([N+](=O)[O-])cc2C1=O,2.1% (inactive),
CCCCCCCCCCCCc1ccccc1O,,12 µM (active) and 27.3 µM (active)
CCCNC(C)C(=O)Nc1ccccc1C (stereo not given),0.457% (inactive),
CCC[C@H](N[C@@H](C)C(=O)N1[C@H](C(=O)O)C[C@@H]2CCCC[C@@H]21)C(=O)OCC,0.162% (inactive),

SMILES,"activity change, negative = cytotoxicity",Potency
Cc1c(O)cccc1C(=O)N[C@@H](CSc1ccccc1)[C@H](O)CN1C[C@H]2CCCC[C@H]2C[C@H]1C(=O)NC(C)(C)C,,13.3 µM (active) and 18.8 µM (active)
N[C@@H]1CONC1=O,-5.05% (inactive),
O=C(Oc1ccccc1)c1ccccc1O,,inactive and 61.1 µM (active)
CCN(CC)C(=O)Nc1ccc(OCC(O)CNC(C)(C)C)c(C(C)=O)c1 (stereo not given),6.26% (inactive),
CCC(C)(Oc1ccc(C2(c3ccc(OC(C)(CC)C(=O)O)cc3)CCCCC2)cc1)C(=O)O (stereo not given),5.07% (inactive),
O=C1OC2(c3ccc(O)cc3Oc3cc(O)ccc32)c2ccccc21,,inactive
OCCN1CCNCC1,3.72% (inactive),
O=c1n(CC2CO2)c(=O)n(CC2CO2)c(=O)n1CC1CO1 (stereo not given),,944 nM (active) and 217 nM (active)
CC(C)(C)c1cc(C(C)(C)C)c(O)c(C(C)(C)C)c1,,inactive
Cc1cccc2n[nH]nc12,,inactive
CNC1(C)C2CCC(C2)C1(C)C (stereo not given),-6.31% (inactive),
CCn1c2ccccc2c2cc(N)ccc21,,54.5 µM (active)
Cc1cccc([N+](=O)[O-])c1C(=O)O,-0.519% (inactive),
CCc1cc(C(C)(C)C)c(O)c(C(C)(C)C)c1,-3.09% [at 95.1 µM] (inactive),
CC(C)CCOCc1ccccc1,-10.4% (inactive),
c1cc(C(c2ccc(OCC3CO3)cc2)C(c2ccc(OCC3CO3)cc2)c2ccc(OCC3CO3)cc2)ccc1OCC1CO1 (stereo not given),,6.34 µM (active) and 3.06 µM (active)
Nc1nc(=S)c2[nH]cnc2[nH]1,,1.33 µM (active) [middle of 4 runs]
CC(C)(O)CCC(C)(C)O,5.53% [at 95.1 µM] (inactive),
COc1ccc(CCN(C)CCCC(C#N)(c2ccc(OC)c(OC)c2)C(C)C)cc1OC (stereo not given),,29.8 µM (active) and 61 µM (active)
Nc1nc2ccccc2[nH]1,-0.228% (inactive),
